Inhibition data for 10 compounds are collected here from PubChem BioAssay AID555 (SRMLSC, 2006).

The test system of the assay is mevalonate kinase [Streptococcus pneumoniae D39]. In words: pneumococcal mevalonate kinase activity blockers – biochemical, PK/LDH-coupled NADH absorbance, primary screen (AID 555). The conditions noted are these: purified MK, PK/LDH-coupled NADH absorbance 340 nm, at 10 µM, stronger effect = higher value.
[1] abbreviates: measured here: pilot screen replicates.

Screen size: about 65,000 compounds; about 320 (0.49%) were called active.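 The calls were made as follows: active = ranked among the strongest by inhibition in the single 10 µM screen, a fixed top-ranked set picked for dose follow-up; inactive = the rest, inconclusive results apart.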 Only a selection was taken, and actives are over-represented in it overall.

As a reminder, the inhibition is how much of the control response was suppressed. Turning to `CCN1CCN(C(=O)Cc2coc3cc(C)cc(C)c23)CC1`, the inhibition is 5% (inactive). The same measure, in the same setting: as for `CC(C)c1ccc(O)c(CN2CCN(c3ccccc3)CC2)c1`, the figure is 0% (inactive).

As for `COc1ccccc1CN1CCN(C(=O)Cc2ccccc2)CC1`, the inhibition is 53% (active). The compound further returned an inhibition under setting [1] of 0%. As for `COc1ccc(CN2CCN(c3ccccc3F)CC2)c(OC)c1`, the inhibition was 43% (active). Moreover, the inhibition under setting [1] is 1.5%.

For `CCOC(=O)c1c(-c2ccccc2)oc2ccc(OC(=O)N(C)C)cc12`, the inhibition is 0% (inactive).

Consider `Fc1cccc(F)c1CN1CCN(Cc2c(F)cccc2F)CC1`, for which the inhibition was 2% (inactive). As for `CN1CCN(Cc2ccccc2C(F)(F)F)CC1`, the inhibition was 6% (inactive). As for `COC(=O)COc1cc(C)cc2oc(=O)c3c(c12)CCCC3`, the inhibition was 6% (inactive).

With `CCC(=NCc1ccco1)c1c(O)n(Cc2ccccc2)c(=O)[nH]c1=O`, the inhibition was 12% (inactive).

As for `CC(=NCC1CCCO1)c1c(O)n(-c2ccccc2)c(=O)[nH]c1=O` (configuration not stated), the inhibition was 4% (inactive).
